Results published in the supplement of paper PMC3334620.
Over roughly 33,000 sequences, “E-score (-0.5 to 0.5)” has its median near -0.056; the highest 2% begin near 0.38. The sample holds the highest values, similar sequences and a random draw of the others, so the mix is not that of the screen.

These sequences were tested against Stb4 (UniProt P50104) (assay: PBM E-score (8-mer binding enrichment) (E-score (-0.5 to 0.5)); higher = stronger / more preferred TF binding). Conditions: protein concentration: 200 nM; construct: GST-DNA-binding domain.
Description: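 Universal 'all 10-mer' protein binding microarrays (Agilent AMADID 015681) probed with GST-tagged S. cerevisiae TFs (full-length or DBD) made by in vitro transcription/translation (PURExpress), about 100-200 nM. Bound TF was detected with fluorescent anti-GST. Each ungapped 8-mer (which stands for itself and its reverse complement) is scored by the PBM enrichment score (E-score), a modified Wilcoxon-Mann-Whitney statistic from -0.5 to +0.5, computed with the Universal PBM Analysis Suite. Scale: above 0.35 generally sequence-specific binding.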

Sequence of UniProt P50104 (P50104 whole entry, the tested form may be a part): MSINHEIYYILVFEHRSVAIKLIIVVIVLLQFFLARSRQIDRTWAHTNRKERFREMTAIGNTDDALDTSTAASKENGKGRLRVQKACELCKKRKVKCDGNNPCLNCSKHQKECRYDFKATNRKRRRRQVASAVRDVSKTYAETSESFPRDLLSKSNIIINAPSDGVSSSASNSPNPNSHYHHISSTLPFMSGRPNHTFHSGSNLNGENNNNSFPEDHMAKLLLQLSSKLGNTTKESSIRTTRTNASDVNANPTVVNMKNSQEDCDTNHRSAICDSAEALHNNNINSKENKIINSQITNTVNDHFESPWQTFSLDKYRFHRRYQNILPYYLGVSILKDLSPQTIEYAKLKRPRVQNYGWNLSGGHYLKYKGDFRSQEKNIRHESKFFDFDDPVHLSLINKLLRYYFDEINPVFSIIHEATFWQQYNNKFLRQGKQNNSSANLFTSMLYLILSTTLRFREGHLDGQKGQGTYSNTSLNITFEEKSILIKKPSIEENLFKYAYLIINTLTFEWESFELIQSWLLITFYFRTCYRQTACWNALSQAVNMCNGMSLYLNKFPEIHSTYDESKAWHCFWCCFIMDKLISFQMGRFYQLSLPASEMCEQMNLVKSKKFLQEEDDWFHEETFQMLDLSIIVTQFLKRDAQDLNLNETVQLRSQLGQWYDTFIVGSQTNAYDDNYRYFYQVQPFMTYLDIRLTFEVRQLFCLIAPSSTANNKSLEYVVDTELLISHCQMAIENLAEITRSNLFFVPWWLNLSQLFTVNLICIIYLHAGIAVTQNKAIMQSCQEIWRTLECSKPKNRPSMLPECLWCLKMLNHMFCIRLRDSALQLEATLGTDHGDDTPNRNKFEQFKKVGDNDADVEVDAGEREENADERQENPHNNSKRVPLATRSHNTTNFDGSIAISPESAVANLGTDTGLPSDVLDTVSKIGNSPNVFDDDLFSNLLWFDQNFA

Sequence	PBM E-score
AATTCGGT	0.278
ACTTTTCG	0.0867
AGACCGTG	-0.0481
CGCTCGGA	0.463
CCACTGCA	-0.135
ATTGGTAA	-0.137
CCCGCAGG	0.115
CGCTCGTA	-0.176
CAATGTCC	0.00172
AGCCCCAC	-0.0851
AAGCTAGG	0.0266
CATCGCCA	-0.0625
AACTGGAA	-0.0984
GACGGAAC	0.317
CTCCCGGA	0.329
AACGCACC	-0.0468
AACCGAAC	0.356
GAACGCGA	-0.0119
CATCGGCA	0.376
ATAGCAAT	-0.185
CACCCGAA	0.436
ACCTGCAC	-0.0938
GTGTCGTA	-0.0741
GAGAGACC	-0.122
ACTGGTAG	-0.226

Sequence	PBM E-score
CAGAGATA	-0.182
AACTTGGC	-0.109
ATCCGATA	0.448
ATCCGGCC	0.394
ACCCGGAT	0.374
TCAGCCCA	-0.11
CCTTCCGC	0.306
CCAGTGCA	-0.303
CAATTGGA	-0.112
AGAGGTTC	0.0565
AGGATGAA	-0.0759
CAGGAAGG	-0.208
CGCAAGAA	0.0756
CACCCGGG	0.323
AGATTCCG	0.389
ACAGGACA	-0.0558
AATTCCGC	0.246
CCGGATCG	0.413
GAATCCAC	-0.134
CAGAGTGA	-0.0625
GGCCCGGA	0.402
GGGAGACA	0.146
CGAGTCTC	0.0605
CGAACCGC	0.0494
CTGAGGTC	-0.243

Sequence	PBM E-score
AACGAGAT	0.0091
ACCGAGAT	0.407
ACCCCTAT	-0.143
CGGGAAGA	0.401
AGTTCCCC	0.138
AATCCGTG	0.172
ACGGCAGA	0.156
AGGATGGA	0.0445
AAAAACCT	0.0896
CACCCTCG	0.0812
TAAGCCGA	0.392
AGTCGGAT	0.429
AAATTCCA	-0.0536
GCGAGCAC	-0.135
CCGGCCAA	0.271
GGCCTAAA	-0.102
GCCCAGGA	-0.0894
TACTTCTA	-0.254
ACCGGATG	0.385
GTGCGGAA	0.289
CATTTTGA	-0.162
CACTCGTC	0.0228
GACGAAAA	0.0557
ACCGGAAC	0.419
CCCTTTTA	-0.172

Sequence	PBM E-score
CCCCATCA	-0.137
AGCTGATA	-0.047
GAGCCCAA	-0.16
CTAGGAAC	-0.00703
CCGAACCA	0.356
TCCGAGAA	0.455
ACCAGGCG	-0.159
CAGGCGGC	0.067
GATTAGCA	-0.177
GTATCCGA	0.487
ATTGACCC	0.0534
CACATCCG	0.425
ACGGGAGA	0.12
TCAGGGCA	-0.18
GGGAATCA	0.0543
GCAGCCGC	0.154
CAACTAGG	-0.0487
TACGGATA	0.385
GCCAAAGC	-0.121
AGACTGAG	-0.107
ATATCGGG	0.306
ACGAGGAG	-0.349
GCCATAAC	-0.211
ACGACGTC	-0.148
AGTTCGTG	-0.157

Sequence	PBM E-score
AGGCAGAC	-0.1
TATTCCCA	0.0571
TCACGGCA	0.114
AGGAACGA	0.0238
CGGATCCG	0.462
ATTTTCCA	-0.0573
ACATAGAG	-0.166
CAAAATAC	-0.00837
TTCCGAAA	0.468
TCTAGCAA	-0.0809
ATACCTCC	-0.0529
ATCCCGAA	0.432
GCATGAAA	-0.101
CTTCGAGA	-0.257
ATATTCCA	0.0331
ATTTCGGA	0.454
GTTATCCA	0.0169
ACGGAACC	0.328
CTACAGTC	-0.214
GACTAGCA	-0.114
ACCTTCGA	-0.171
CTGAAGTC	0.0307
GTCGCTCA	-0.129
GAGAAGAA	0.0753
CCACCCGA	0.379

Sequence	PBM E-score
ACTTCGGA	0.458
ATTGGGTG	-0.0143
GTATAGGA	-0.287
TGGATCAA	-0.243
TCTAGTAA	-0.126
ACTCGGCT	0.414
TCATCCCA	-0.181
GACCGCGA	0.0256
GTACGGAA	0.323
ACTCAGTG	-0.208
GTCTCGTA	-0.115
AGTTCCAA	0.012
GACGGATA	0.385
TTACGGAA	0.365
ATTCTGCG	-0.0218
ACCCGATA	0.349
GTCAGGCA	-0.118
TCGGAACA	0.479
CCCGGACG	0.163
CGTGGGGC	-0.121
ATTCGGTA	0.36
TGCGAAAA	-0.0153
ACCGGACT	0.252
GGTTCGAA	-0.0143
CAAATCCC	0.141

Sequence	PBM E-score
CTTCGGTA	0.383
TCAGAAGA	-0.217
TAGAGATA	-0.0379
GGGGATAA	0.00287
GTCCGAAC	0.335
GTCGTGAA	-0.19
AGGATAAC	-0.159
ATTATCCG	0.475
ACCCAATG	-0.174
GCGTCGGA	0.449
ACAGGTGG	-0.226
CGTAGTGA	-0.114
CCGGATCA	0.383
CTATCCGC	0.396
AACTTCCA	0.132
CCGGGGAC	0.157
AACCGGAT	0.383
ATGGTTTA	0.193
ATTAACCG	0.413
AAGGCCTA	-0.225
AACGGAAG	0.284
AATGAGGC	-0.312
CCGAGGTA	0.401
TCGGCAAA	0.41
AGTAAGCG	-0.0174
